Activity calls are given as the source filed them.

Test system in one experiment: not listed separately
The experiment is described as follows: splicing luciferase reporter signal modulators, primary screen, spliceosome inhibition project, cell-based, HEK293, splice +/- reporter (AID 1101).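 Note: HEK293 cells carrying a splicing-competent luciferase reporter gene; test concentration not given here.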 Particulars: luminescence, 24 h, higher = more signal, called active from +8 up or from −8 down. A general note: In a reporter assay the amount or activity of a reporter protein is the signal.
For the compound `O=C1O[C@@H](c2ccccc2)[C@@H](c2ccccc2)N2[C@@H](c3ccc(OCCO)cc3)[C@]3(C(=O)Nc4ccc(C#CC5(O)CCCCCC5)cc43)[C@@H](C(=O)Nc3nc4ccccc4s3)[C@H]12`, the z-score was -0.102 (inactive).

With `COCCOC(=O)N1C(=O)[C@@]2(c3cc(C#CCCO)ccc31)[C@H](C(N)=O)[C@H]1C(=O)O[C@H](c3ccccc3)[C@H](c3ccccc3)N1[C@@H]2c1ccccc1OCCO`, the z-score was -0.871 (inactive).

As for `CC1CC/C=C\[C@H]2OC34C=CCN(C(C)(C)C)C(=O)[C@H]3N(CCCO)C(=O)[C@@H]4C2C(=O)O1` (some centres not stated), the z-score is 0.964 (inactive).

On to `COc1ccc([Si](C)(C)[C@H]2[C@H](CC(=O)N3Cc4ccccc4C[C@H]3CO)O[C@@]3(C(=O)N(C)c4ccccc43)[C@@H]2C)cc1`, for which the z-score is -2.06 (inactive).

On to `Cc1ccc(S[C@]2(C(=O)NCCCN(C)C)CC(=O)N(C3Cc4ccccc4C3)[C@@H]2c2ccc(CO)cc2I)cc1`, for which the z-score was -1.53 (inactive).

On to `O=C1O[C@H](c2ccccc2)[C@H](c2ccccc2)N2[C@H]1[C@@H](C(=O)N1CCN(c3ncccn3)CC1)[C@]1(C(=O)Nc3ccc(C#CCCO)cc31)[C@H]2c1ccc(O)cc1`, for which the z-score was -0.057 (inactive).

For the compound `[N-]=[N+]=Nc1ccccc1C[C@]1(C(=O)N2CCOCC2)N=C(c2ccc(OCCCO)cc2)O[C@H]1c1ccccc1N=[N+]=[N-]`, the z-score is -0.591 (inactive).

Consider `COc1ccc(C(=O)Nc2ccc(CN3C(=O)[C@@]4(O[C@@H](CCn5cc(CCO)nn5)[C@H]([Si](C)(C)c5ccc(OC)cc5)[C@H]4C)c4ccccc43)cc2)cc1`, for which the z-score is -1.8 (inactive).

With `NC(=O)NCC#Cc1ccc2c(c1)[C@]1(C(=O)N2)[C@H](c2ccc(OCCO)cc2)N2[C@H](c3ccccc3)[C@H](c3ccccc3)OC(=O)[C@H]2[C@@H]1C(=O)NC[C@H](O)c1ccccc1`, the z-score was 0.199 (inactive).

`O=C1[C@H]2C=C(I)[C@H](C[C@@H]2c2ccccc2)[C@@]12CO2`: the z-score was 0.523 (inactive).

On to `CC(C)NC(=O)[C@@H]1c2ccccc2C(=O)N(Cc2ccc(OC(F)(F)F)cc2)[C@H]1c1ccc(CO)cc1`, for which the z-score is -0.211 (inactive).

In the case of `COc1ccc([Si](C)(C)[C@H]2[C@H](CC(=O)N3Cc4ccccc4C[C@H]3CO)O[C@@]3(C(=O)N(c4ccccc4)c4ccccc43)[C@@H]2C)cc1`, the z-score is -0.691 (inactive).

With `CC(C)(C)N1CC=CC23O[C@@H]4/C=C\CCCOC(=O)C4[C@H]2C(=O)N(CCCO)[C@@H]3C1=O` (some centres not stated), the z-score is 0.539 (inactive).

Take `O=C1C2C=CC(C(O)c3ccc([N+](=O)[O-])cc3)N(Nc3ccccc3F)C2C(=O)N1c1ccccc1` (configuration not stated): the z-score is 1.02 (inactive).

For `COc1ccccc1CN1C(=O)c2ccccc2[C@](Cc2ccccc2I)(C(=O)NCC(C)C)[C@@H]1c1ccc(CO)cc1`, the z-score is 0.0236 (inactive).

As for `C=C(CCCC)/C(=C/C[C@H](OC(=O)c1ccncc1)c1ccc(OCCO)cc1)c1cnc2ccccc2c1`, the z-score is -0.0197 (inactive).

Consider `CCCC[C@H]1C[C@@H]1[C@@H]1N(C(C)=O)[C@H](c2cccc(OC)c2)CC12CC2`, for which the z-score was -1.86 (inactive).

Regarding `O=C1O[C@H](Cc2ccccc2)[C@@H]2[C@H]3C=CCCC=C3CN2[C@H]1Cc1ccc(O)cc1`, the z-score was 0.192 (inactive).

`COCCOC(=O)N1C(=O)[C@@]2(c3cc(C#CCC(C(=O)OC)C(=O)OC)ccc31)[C@H](C(=O)Nc1nc3ccccc3s1)[C@H]1C(=O)O[C@H](c3ccccc3)[C@H](c3ccccc3)N1[C@@H]2c1ccc(OCCO)cc1`: the z-score was 0.0491 (inactive).

Take `CCCCCCc1nc(Cc2cc(OC)c(OC)c(OC)c2)cc2c1[Si](C(C)C)(C(C)C)O[C@H]2c1ccccc1`: the z-score is -0.189 (inactive).

`COC(=O)c1cccc([C@H]2OC(=CC(=O)OC(C)C)C[C@@H](c3cccc(C(=O)OC)c3)O2)c1`: the z-score is 0.599 (inactive).

Take `C=CC[C@]1(C(=O)NCC(O)CO)COC(c2ccc(OCCCO)cc2)=N1` (some centres not stated): the z-score is 0.2 (inactive).

In the case of `COC(=O)[C@@]1(Cc2ccccc2)[C@H]2c3cc(C(=O)N(C)C)n(Cc4ccc(C(F)(F)F)nc4)c3C[C@H]2CN1C(=O)c1ccccc1`, the z-score is -1.16 (inactive).

Take `CCCNC(=O)[C@@]1(c2ccc([N+](=O)[O-])cc2)CC(=O)N(C(C)C)[C@@H]1c1ccc(CO)cc1`: the z-score is -0.27 (inactive).

Consider `C[C@@H]1NC(=O)C([C@@H](C)OCc2ccccc2)NC(=O)[C@@]23C(=O)N[C@@H](Cc4ccccc4)C2[C@H](C)[C@@]2(C)O[C@H]2C3/C=C/C/C=C\CNC1=O` (some centres not stated), for which the z-score was 0.531 (inactive).

With `CCOC(=O)C1=C[C@@H](C(C)(C)C)N(S(=O)(=O)c2ccc(C)cc2)[C@H]1c1ccc(C#N)cc1`, the z-score is -0.385 (inactive).

The target of the next experiment is Fibroblast growth factor 10 (Homo sapiens) (UniProt O15520). The experiment can be described thus: FGF10 binders on small-molecule microarrays, primary screen, biochemical, small-molecule microarray, 635 nm fluorescence (AID 1102). The following applies: FGF10 binding, fluorescence 635 nm, higher = more signal.
Chain of Fibroblast growth factor 10 (Homo sapiens) (O15520 whole entry, looked up): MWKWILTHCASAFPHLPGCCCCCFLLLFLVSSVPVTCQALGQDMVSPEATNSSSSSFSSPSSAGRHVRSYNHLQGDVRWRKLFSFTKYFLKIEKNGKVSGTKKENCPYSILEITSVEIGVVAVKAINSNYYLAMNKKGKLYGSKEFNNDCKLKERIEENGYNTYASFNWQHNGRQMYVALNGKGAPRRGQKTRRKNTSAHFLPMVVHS
For the compound `C=C1C(=O)C=C2CN(C(=O)c3ccccc3)[C@@](Cc3ccc(OC)cc3)(C(=O)OC)[C@@H]12`, the composite z-score stood at 1.38.

`COC(=O)[C@@]1(Cc2ccc(F)cc2)[C@H]2c3cc(C(=O)N(C)C)n(C)c3C[C@H]2CN1C(=O)c1ccccc1`: the composite z-score stood at 0.414.

`COCCCNC(=O)[C@@]1(CCS(=O)(=O)c2ccccc2)COC(c2ccc(OCCCO)cc2)=N1`: the composite z-score was 0.946.

`CO[C@H]1O[C@H](CO)[C@@H](OC(=O)Nc2ccc3c(c2)OCO3)[C@H](OC(=O)Nc2ccccc2-c2ccccc2)[C@H]1OC(=O)Nc1ccccc1-c1ccccc1` yielded a composite z-score of 1.03.

The compound `NC(=O)N1C(=O)C2C(C1=O)C1C=C(CCCO)C2C(C2CC2)N1Cc1sc2ccccc2c1Cl` (configuration not stated) gave a composite z-score of 1.15.

`C=CC[C@@]1(C(=O)OC)N=C(c2ccc(OCCCO)cc2)O[C@@H]1c1ccccc1N=[N+]=[N-]` returned a composite z-score of 1.32.

With `C=CCC(OC(C)=O)[C@@H]1[C@@H](N(Cc2ccc(-c3ccccc3)cc2)C(=O)c2cccc3ccccc23)c2cc(OCCCO)ccc2N1C(=O)Cc1ccc(OC)cc1` (some centres not stated), the composite z-score came to 0.345.

Regarding `CCOc1cc(C(O)C2C=CC3C(=O)N(c4ccccc4)C(=O)C3N2Nc2ccccc2F)ccc1O` (configuration not stated), the composite z-score amounted to 0.208.

For `C=CCC(OC(C)=O)[C@@H]1[C@@H](N(Cc2cc3ccccc3o2)C(=O)c2cccc3ccccc23)c2cc(OCCCO)ccc2N1C(=O)c1ccc2ccccc2n1` (some centres not stated), the composite z-score was 0.169.

As for `COc1ccc(C(O)C2C=CC3C(=O)N(C)C(=O)C3N2N(c2ccccc2)c2ccccc2)cc1` (configuration not stated), the composite z-score turned out to be 0.434.

The compound `O=C1O[C@@H](c2ccccc2)[C@@H](c2ccccc2)N2[C@@H](c3ccc(OCCO)cc3)[C@]3(C(=O)Nc4ccc(C#CC5(O)CCCCCC5)cc43)[C@@H](C(=O)Nc3nc4ccccc4s3)[C@H]12` yielded a composite z-score of 1.39.

Turning to `COCCOC(=O)N1C(=O)[C@@]2(c3cc(C#CCCO)ccc31)[C@H](C(N)=O)[C@H]1C(=O)O[C@H](c3ccccc3)[C@H](c3ccccc3)N1[C@@H]2c1ccccc1OCCO`, the composite z-score came to 0.738.

Compound `CC1CC/C=C\[C@H]2OC34C=CCN(C(C)(C)C)C(=O)[C@H]3N(CCCO)C(=O)[C@@H]4C2C(=O)O1` (some centres not stated) came in with a composite z-score of -0.0987.

As to `COc1ccc([Si](C)(C)[C@H]2[C@H](CC(=O)N3Cc4ccccc4C[C@H]3CO)O[C@@]3(C(=O)N(C)c4ccccc43)[C@@H]2C)cc1`, the composite z-score was 0.891.

For the compound `Cc1ccc(S[C@]2(C(=O)NCCCN(C)C)CC(=O)N(C3Cc4ccccc4C3)[C@@H]2c2ccc(CO)cc2I)cc1`, the composite z-score was -0.795.

In turn, `O=C1O[C@H](c2ccccc2)[C@H](c2ccccc2)N2[C@H]1[C@@H](C(=O)N1CCN(c3ncccn3)CC1)[C@]1(C(=O)Nc3ccc(C#CCCO)cc31)[C@H]2c1ccc(O)cc1` gave a composite z-score of 1.06.

Turning to `[N-]=[N+]=Nc1ccccc1C[C@]1(C(=O)N2CCOCC2)N=C(c2ccc(OCCCO)cc2)O[C@H]1c1ccccc1N=[N+]=[N-]`, the composite z-score was found to be 1.41.

For the compound `COc1ccc(C(=O)Nc2ccc(CN3C(=O)[C@@]4(O[C@@H](CCn5cc(CCO)nn5)[C@H]([Si](C)(C)c5ccc(OC)cc5)[C@H]4C)c4ccccc43)cc2)cc1`, the composite z-score was 0.939.

For `NC(=O)NCC#Cc1ccc2c(c1)[C@]1(C(=O)N2)[C@H](c2ccc(OCCO)cc2)N2[C@H](c3ccccc3)[C@H](c3ccccc3)OC(=O)[C@H]2[C@@H]1C(=O)NC[C@H](O)c1ccccc1`, the composite z-score is 0.131.

`O=C1[C@H]2C=C(I)[C@H](C[C@@H]2c2ccccc2)[C@@]12CO2`: the composite z-score was determined as 0.0211.

`CC(C)NC(=O)[C@@H]1c2ccccc2C(=O)N(Cc2ccc(OC(F)(F)F)cc2)[C@H]1c1ccc(CO)cc1` displayed a composite z-score of 1.25.

`COc1ccc([Si](C)(C)[C@H]2[C@H](CC(=O)N3Cc4ccccc4C[C@H]3CO)O[C@@]3(C(=O)N(c4ccccc4)c4ccccc43)[C@@H]2C)cc1` yielded a composite z-score of 1.11.

On to `CC(C)(C)N1CC=CC23O[C@@H]4/C=C\CCCOC(=O)C4[C@H]2C(=O)N(CCCO)[C@@H]3C1=O` (some centres not stated), for which the composite z-score was -0.795.

`O=C1C2C=CC(C(O)c3ccc([N+](=O)[O-])cc3)N(Nc3ccccc3F)C2C(=O)N1c1ccccc1` (configuration not stated) gave a composite z-score of 0.436.

The compound `COc1ccccc1CN1C(=O)c2ccccc2[C@](Cc2ccccc2I)(C(=O)NCC(C)C)[C@@H]1c1ccc(CO)cc1` displayed a composite z-score of -0.0272.

`C=C(CCCC)/C(=C/C[C@H](OC(=O)c1ccncc1)c1ccc(OCCO)cc1)c1cnc2ccccc2c1` yielded a composite z-score of 0.898.

As for `CCCC[C@H]1C[C@@H]1[C@@H]1N(C(C)=O)[C@H](c2cccc(OC)c2)CC12CC2`, the composite z-score is 0.0847.

Compound `O=C1O[C@H](Cc2ccccc2)[C@@H]2[C@H]3C=CCCC=C3CN2[C@H]1Cc1ccc(O)cc1` showed a composite z-score of -0.36.

As for `COCCOC(=O)N1C(=O)[C@@]2(c3cc(C#CCC(C(=O)OC)C(=O)OC)ccc31)[C@H](C(=O)Nc1nc3ccccc3s1)[C@H]1C(=O)O[C@H](c3ccccc3)[C@H](c3ccccc3)N1[C@@H]2c1ccc(OCCO)cc1`, the composite z-score came out at 1.48.

`CCCCCCc1nc(Cc2cc(OC)c(OC)c(OC)c2)cc2c1[Si](C(C)C)(C(C)C)O[C@H]2c1ccccc1` displayed a composite z-score of 0.351.

In the case of `COC(=O)c1cccc([C@H]2OC(=CC(=O)OC(C)C)C[C@@H](c3cccc(C(=O)OC)c3)O2)c1`, the composite z-score was 1.18.
